High-throughput results deposited in PubChem by National Center for Advancing Translational Sciences (NCATS).
VDR inh – Inhibitors of the vitamin D receptor (VDR): qHTS; Vitamin D3 receptor (Homo sapiens), P11473; VDR-SRC2-3 peptide fluorescence polarization, 2 h; Potency, µM, hits mostly inhibitors; actives 0.93% (n = 400,000)
Target sequence (P11473 whole entry, looked up): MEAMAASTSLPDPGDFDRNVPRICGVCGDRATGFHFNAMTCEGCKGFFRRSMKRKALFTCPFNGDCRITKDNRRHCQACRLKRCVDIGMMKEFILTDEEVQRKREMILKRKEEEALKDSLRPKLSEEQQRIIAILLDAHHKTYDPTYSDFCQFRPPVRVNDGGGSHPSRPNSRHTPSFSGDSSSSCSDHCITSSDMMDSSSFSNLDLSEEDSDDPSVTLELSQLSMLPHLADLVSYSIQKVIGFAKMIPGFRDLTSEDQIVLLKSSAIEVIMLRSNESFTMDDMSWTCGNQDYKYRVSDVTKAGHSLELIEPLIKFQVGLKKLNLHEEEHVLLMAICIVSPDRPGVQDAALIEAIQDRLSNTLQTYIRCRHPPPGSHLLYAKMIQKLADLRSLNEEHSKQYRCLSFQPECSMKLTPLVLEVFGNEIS
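The screen uses fluorescence polarization to detect compounds that interfere with recruitment of the SRC2-3 coactivator peptide to VDR; plates are read after 2 h at room temperature.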
TDP1 inh – qHTS Assay for Inhibitors of Tyrosyl-DNA Phosphodiesterase (TDP1); Potency, µM (highest dose often 130 µM), most hits filed as inhibitors; actives 0.28% (n = 350,000); recombinant TDP1, AlphaScreen DNA substrate cleavage; Tyrosyl-DNA phosphodiesterase 1 (Homo sapiens), Q9NUW8; further: nearly all actives have a fitted effect of over 40% in size
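Enzyme-compound mixtures sat 15 min at room temperature, followed by a 5 min reaction with 15 nM final substrate and 10 min with AlphaScreen beads. Recombinant human Tdp1 was used at 1 nM final.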
PLK1 PBD inh – qHTS for Inhibitors of PLK1-PDB (polo-like kinase 1 - polo-box domain): Primary Screen; Serine/threonine-protein kinase PLK1 (Homo sapiens), P53350; Plk1 PBD binding of FITC phosphopeptide, fluorescence polarization; AID 720504, 2013; actives 2.8% (n = 360,000); Potency, µM, hits mostly inhibitors; further: series mostly up to about 57 µM; nearly all actives have a fitted effect of over 65% in size
DT40 TDP1 CPT – qHTS for Inhibitors of human tyrosyl-DNA phosphodiesterase 1 (TDP1): qHTS in cells in presence of CPT; chicken DT40 Tdp1-/-;hTDP1 cells + 20 nM CPT, ATP luminescence, 48 h; Potency, µM (top dose mostly 46.2 µM), most hits filed as inhibitors; actives 12% (n = 420,000); AID 686979, 2013; further: nearly all actives have a fitted effect of over 55% in size
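Chicken DT40 Tdp1-/- cells complemented with human TDP1, 400 cells/well, exposed to compounds plus 20 nM camptothecin for at least 48 h at 37 C; viability read as ATP content by CellTiter-Glo luminescence.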
KAT2A inh – qHTS Assay for Inhibitors of GCN5L2; Histone acetyltransferase KAT2A (Homo sapiens), Q92830; GCN5L2 HAT assay, ThioGlo1 CoA-SH fluorescence; Potency, µM (top dose mostly 58.9 µM), hits mostly inhibitors; actives 0.21% (n = 390,000)
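Fluorescence readout, Ex340nm/Em540nm: ThioGlo1 (50uM final) reacts with free CoA thiol released as 20nM GCN5L2 acetylates H3(1-25) peptide (75uM) using acetyl-CoA (70uM). Compound and enzyme sat 15 min beforehand; 20 min room-temperature reaction.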
DT40 TDP1 no CPT – qHTS for Inhibitors of human tyrosyl-DNA phosphodiesterase 1 (TDP1): qHTS in cells in absence of CPT; DT40 Tdp1-/- hTDP1 cells, no CPT, ATP luminescence, 48 h; Potency, µM (highest dose often 46.2 µM), actives largely listed as inhibitors; actives 15% (n = 420,000); AID 686978, 2013; further: nearly all actives have a fitted effect of over 55% in size
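No-CPT arm: Tdp1-/-;hTDP1 DT40 cells (400/well) plus compounds, incubated ≥48 hr at 37 °C. Readout CellTiter-Glo luminescence.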
USP1 UbRho – Inhibitors of USP1/UAF1: Hit Validation in Primary Assay. actives 50% (n = 50). shares compounds with VDR inh. Potency, µM (doses to about 56.8 µM), usual class: inhibitors. Ub-Rhodamine cleavage, fluorescence kinetic read
VDR confirm – qHTS for Inhibitors of the vitamin D receptor (VDR): Hit Validation in Primary Screen. VDR-coactivator inhibition assay, qHTS confirmation. Potency, µM, actives largely listed as inhibitors. AID 602199, 2012. actives 89% (n = 840). shares compounds with VDR inh
VDR FP – qHTS for Inhibitors of the vitamin D receptor (VDR): Hit Validation using a Fluorescein Assay; shares compounds with VDR inh; VDR-coactivator binding, fluorescein fluorescence polarization; Potency, µM (titrated, usually from 57.1 µM), hits mostly inhibitors; actives 48% (n = 840); AID 602200, 2012
VDR bla reporter – qHTS for Inhibitors of the vitamin D receptor (VDR): Hit Validation using a Beta-Lactamase Assay. shares compounds with VDR inh. VDR beta-lactamase reporter cells, FRET ratio; cells co-treated with VDR agonist LG190178. Potency, µM (top dose mostly 46.1 µM), most hits filed as inhibitors. actives 23% (n = 840)
VDR viability – qHTS for Inhibitors of the vitamin D receptor (VDR): Hit Validation using a Cytotoxicity Assay. shares compounds with VDR inh. cytotoxicity counter-screen, cell viability, qHTS. Potency, µM (doses to about 48.3 µM), most hits filed as cytotoxic. actives 18% (n = 840). AID 602204, 2012; further: nearly all actives have a fitted effect of over 75% in size
Hits are given with their value; . = inactive; ? = inconclusive; / = not tested or not shown; [ ] = another dose, or the depositor's remark. Shown are actives, neighbours in structure and some others; about 18% of the full set was active somewhere. The call rests on the fitted dose curve; in most records, active means well fitted curve in the direction sought with a large enough effect; inconclusive means small, poorly fitted or top-dose-only effect, or another doubt; inactive means no such curve, though single readings can be large; an effect the other way counts as inactive or inconclusive.

SMILES | VDR inh | TDP1 inh | PLK1 PBD inh | DT40 TDP1 CPT | KAT2A inh | DT40 TDP1 no CPT | VDR confirm | VDR FP | VDR bla reporter | VDR viability | others
Cc1ccc(S(=O)(=O)N[C@@H](Cc2ccccc2)C(=O)CCl)cc1 | 5.6µM | . | ? | 2.6µM | . | 5.2µM | 9.5 | 7.1µM | 18µM | ? | USP1 UbRho=47µM
CN1CCN(c2cc(-c3ccc(N(C)C)cc3)ncn2)CC1 | . | . | / | . | . | . | / | / | / | /
CC(=O)N(C(C)=O)N1C(=O)C2C3c4ccccc4C(c4ccccc43)C2C1=O (stereo unspecified) | 35.5µM | . | ? | ? | . | ? | 29.9 | ? | . | .
COc1ccc(Cl)cc1C(=O)Nc1ccc(-c2nnc3n2CCCCC3)cc1 | . | . | / | ? | . | ? | / | / | / | /
Oc1ccc(N=Nc2ccccc2)cc1 | . | / | . | ? | . | ? | / | / | / | /
CCOC(=O)/C(C#N)=C1/C(=O)N(Cc2ccccc2)c2ccccc21 | 28µM | . | 3.8µM | 7.3µM | . | 5.2µM | 3.4 | ? | . | .
COC(=O)c1ccc(Cn2cc(/C=C\[N+](=O)[O-])c3ccccc32)o1 | 25.1µM | / | ? | ? | . | ? | 21.2 | ? | ? | ?
O=C(O)c1ccc2c(c1)CCC2 | . | . | . | ? | . | . | / | / | / | /
COC(=O)C1CCCCN1Cc1ccc2c(c1)CN(C(=O)c1ccc(C)s1)CCO2 (stereo unspecified) | / | / | / | .[9.04 µM] | / | . | / | / | / | /
COc1cc(NC(=S)N2CCC(C(N)=O)CC2)c(OC)cc1Cl | . | . | ? | . | . | . | / | / | / | /
CC1(C)C(=O)NC2=C1C(=O)C(=O)c1ccccc12 | 45µM | . | / | 1.3µM | . | 0.94µM | / | / | / | / | USP1 UbRho=0.83µM
CCN(CC)S(=O)(=O)c1ccc(Oc2ccccc2)c(N)c1 | . | . | . | ? | . | ? | / | / | / | /
Cn1cnc([N+](=O)[O-])c1S(=O)(=O)c1cccc(Cl)c1 | 44.7µM | . | ? | 1.84µM | . | 2.31µM | ? | 25.1µM | ? | 10µM
CCOC(=O)c1nn(-c2ccc(F)cc2)c(=O)c2c(N)scc12 | 7.94µM | . | ? | . | . | . | 26.7 | ? | . | .
